Laboratory results: PubChem BioAssay (NCI)
The panel holds about 83,000 compounds, 20% with a hit somewhere; the sample as a whole holds those more often.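 Assay: single dose, 48 h. Readout: percent growth (0 = no net growth; negative = cell death). Active: <10.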 Active and inactive are the calls of the source.

Experiments:
Test in all cases: NCI-60 one-dose screen, 48 h (100 = growth as untreated, 0 = no growth, -100 = all killed)
Conditions in all cases: 10 µM unless noted
HCT-15 colon = test system: HCT-15 colon
HT29 colon = test system: HT29 colon
SNB-75 CNS = test system: SNB-75 CNS
SNB-19 CNS = test system: SNB-19 CNS
U251 CNS = test system: U251 CNS
PC-3 prostate = test system: PC-3 prostate
SK-MEL-5 melanoma = test system: SK-MEL-5 melanoma
UACC-62 melanoma = test system: UACC-62 melanoma
LOX IMVI melanoma = test system: LOX IMVI melanoma
SK-MEL-28 melanoma = test system: SK-MEL-28 melanoma
SK-MEL-2 melanoma = test system: SK-MEL-2 melanoma
EKVX NSCLC = test system: EKVX NSCLC
SN12C renal = test system: SN12C renal
TK-10 renal = test system: TK-10 renal
ACHN renal = test system: ACHN renal
CAKI-1 renal = test system: CAKI-1 renal
CCRF-CEM leukemia = test system: CCRF-CEM leukemia
MOLT-4 leukemia = test system: MOLT-4 leukemia
A498 renal = test system: A498 renal
UO-31 renal = test system: UO-31 renal

Measured: growth

O=c1oc2ccccc2cc1-c1csc(N=Nc2c(O)[nH]c3ccc(Cl)cc23)n1
inactive: HCT-15 colon 99.5% | HT29 colon 101% | SNB-75 CNS 93.3% | SNB-19 CNS 99.2% | U251 CNS 94.6% | PC-3 prostate 100% | SK-MEL-5 melanoma 104% | UACC-62 melanoma 98.2% | LOX IMVI melanoma 97.7% | SK-MEL-28 melanoma 103% | SK-MEL-2 melanoma 107% | EKVX NSCLC 103% | SN12C renal 100% | TK-10 renal 106% | ACHN renal 101% | CAKI-1 renal 94.9% | CCRF-CEM leukemia 94.2% | MOLT-4 leukemia 105%

COc1cc(-c2nc(SC(C)C)nc(Nc3ccccc3C)c2C#N)cc(OC)c1OC
inactive: HCT-15 colon 102% | HT29 colon 109% | SNB-75 CNS 108% | SNB-19 CNS 100% | U251 CNS 108% | PC-3 prostate 104% | SK-MEL-5 melanoma 102% | UACC-62 melanoma 97.2% | LOX IMVI melanoma 102% | SK-MEL-28 melanoma 107% | SK-MEL-2 melanoma 103% | EKVX NSCLC 102% | SN12C renal 104% | ACHN renal 101% | CAKI-1 renal 94.1% | A498 renal 88.4% | CCRF-CEM leukemia 103% | MOLT-4 leukemia 110%

Fc1ccccc1Nc1ccc2nnc(-c3ccncc3)n2n1
inactive: HCT-15 colon 95.6% | HT29 colon 103% | SNB-75 CNS 101% | SNB-19 CNS 100% | U251 CNS 101% | PC-3 prostate 101% | SK-MEL-5 melanoma 103% | UACC-62 melanoma 107% | LOX IMVI melanoma 95.6% | SK-MEL-28 melanoma 112% | SK-MEL-2 melanoma 92.8% | SN12C renal 103% | UO-31 renal 88% | TK-10 renal 114% | ACHN renal 99.6% | CAKI-1 renal 102% | A498 renal 95.6% | CCRF-CEM leukemia 96.1% | MOLT-4 leukemia 98.8%

COc1ccc(/C=N/OCC(O)CNCc2ccccc2)cc1OC1CCCC1 (stereo unspecified)
inactive: HCT-15 colon 102% | HT29 colon 104% | SNB-75 CNS 77.9% | SNB-19 CNS 95.2% | U251 CNS 99.6% | PC-3 prostate 86.7% | SK-MEL-5 melanoma 93.3% | UACC-62 melanoma 98.3% | LOX IMVI melanoma 91.4% | SK-MEL-28 melanoma 109% | SK-MEL-2 melanoma 115% | EKVX NSCLC 93.1% | SN12C renal 99.9% | TK-10 renal 103% | ACHN renal 99.6% | CAKI-1 renal 84% | CCRF-CEM leukemia 113% | MOLT-4 leukemia 101%

COc1cc2cc(Oc3ccc(NC(=O)Nc4cccc(C(F)(F)F)c4)cc3)c(C)nc2cc1OCCN1CCCCC1
inactive: EKVX NSCLC 27.5% | A498 renal 51%
active: HCT-15 colon -81.9% | HT29 colon -81.7% | SNB-75 CNS -70.3% | SNB-19 CNS -55.1% | U251 CNS -82.4% | PC-3 prostate -54.6% | SK-MEL-5 melanoma -94.1% | UACC-62 melanoma -74.2% | LOX IMVI melanoma -94.3% | SK-MEL-28 melanoma -92.1% | SK-MEL-2 melanoma -65.9% | SN12C renal -88.9% | ACHN renal -73.3% | CAKI-1 renal -77.7% | CCRF-CEM leukemia 1.49% | MOLT-4 leukemia -54.9%

Cc1nc2ccc(Cl)cc2n1C
inactive: HCT-15 colon 113% | HT29 colon 98.8% | SNB-75 CNS 103% | SNB-19 CNS 99.5% | U251 CNS 99.7% | PC-3 prostate 101% | SK-MEL-5 melanoma 99.6% | UACC-62 melanoma 106% | LOX IMVI melanoma 108% | SK-MEL-28 melanoma 117% | SK-MEL-2 melanoma 101% | SN12C renal 101% | UO-31 renal 102% | TK-10 renal 97.2% | ACHN renal 102% | CAKI-1 renal 101% | A498 renal 95.5% | CCRF-CEM leukemia 94.6% | MOLT-4 leukemia 97.7%

COc1ccc(CSc2nc3cc(OC)c(OC)cc3c(=O)n2-c2ccc(Cl)cc2)cc1
inactive: HCT-15 colon 98.6% | HT29 colon 112% | SNB-75 CNS 92.9% | SNB-19 CNS 99.8% | U251 CNS 94.2% | PC-3 prostate 82% | SK-MEL-5 melanoma 95.4% | UACC-62 melanoma 99.4% | LOX IMVI melanoma 98% | SK-MEL-28 melanoma 107% | SK-MEL-2 melanoma 110% | SN12C renal 98.6% | UO-31 renal 71.2% | TK-10 renal 116% | ACHN renal 97.1% | CAKI-1 renal 91.2% | A498 renal 88.7% | CCRF-CEM leukemia 88.6% | MOLT-4 leukemia 101%

NS(=O)(=O)c1cc(Br)c2c(c1)S(=O)(=O)NCN2
inactive: HCT-15 colon 112% | HT29 colon 103% | SNB-75 CNS 117% | SNB-19 CNS 112% | U251 CNS 107% | PC-3 prostate 105% | SK-MEL-5 melanoma 111% | UACC-62 melanoma 111% | LOX IMVI melanoma 113% | SK-MEL-28 melanoma 110% | SK-MEL-2 melanoma 102% | EKVX NSCLC 120% | SN12C renal 104% | TK-10 renal 110% | ACHN renal 111% | CAKI-1 renal 94.9% | A498 renal 115% | CCRF-CEM leukemia 99.7% | MOLT-4 leukemia 87.5%

COc1ccc(Nc2nc(NCCNc3ccnc4cc(Cl)ccc34)nc(N3CCOCC3)n2)cc1
inactive: HCT-15 colon 15.1% | SNB-75 CNS 38.4% | SNB-19 CNS 78% | U251 CNS 48.2% | PC-3 prostate 43.8% | SK-MEL-5 melanoma 48.7% | UACC-62 melanoma 74.2% | LOX IMVI melanoma 40.2% | SK-MEL-2 melanoma 78.8% | SN12C renal 61.4% | UO-31 renal 45.3% | TK-10 renal 103% | ACHN renal 63.2% | CAKI-1 renal 80.2% | CCRF-CEM leukemia 56.4% | MOLT-4 leukemia 35.6%
active: HT29 colon 4.28% | SK-MEL-28 melanoma -80.7% | A498 renal -17.7%

Cc1oc2c(c1C(=O)N1CC[C@@H](N)C1)C(=O)c1c(c(O)c3ccccc3c1O)C2=O
active: UO-31 renal 4.23% | CCRF-CEM leukemia -3.65% | MOLT-4 leukemia 0.576%
inactive: HCT-15 colon 20.7% | HT29 colon 11.3% | SNB-75 CNS 31.8% | SNB-19 CNS 40% | U251 CNS 23.8% | PC-3 prostate 10.9% | SK-MEL-5 melanoma 42.7% | UACC-62 melanoma 55.2% | LOX IMVI melanoma 24.9% | SK-MEL-28 melanoma 62.9% | SK-MEL-2 melanoma 77.4% | SN12C renal 22% | TK-10 renal 57% | ACHN renal 14.8% | CAKI-1 renal 28.1% | A498 renal 61.5%

CCC(C)Oc1cc(/C=N/NC(=O)c2cnn3c2NC(c2ccccc2)C3)ccc1OC (stereo unspecified)
active: SNB-75 CNS -12.2%
inactive: HCT-15 colon 23.9% | HT29 colon 15% | SNB-19 CNS 38.6% | U251 CNS 34.8% | PC-3 prostate 25.3% | SK-MEL-5 melanoma 21.2% | UACC-62 melanoma 36% | LOX IMVI melanoma 26.1% | SK-MEL-28 melanoma 59.1% | SK-MEL-2 melanoma 35.6% | SN12C renal 47% | UO-31 renal 53.8% | TK-10 renal 70.7% | ACHN renal 40.7% | CAKI-1 renal 35.9% | CCRF-CEM leukemia 23.1%

Cc1c(C)n(CC(O)CNC2CCCCC2C)c2ccccc12 (stereo unspecified)
inactive: SNB-19 CNS 62% | A498 renal 63.3%
active: HCT-15 colon -16.2% | HT29 colon -49.6% | SNB-75 CNS -38.7% | U251 CNS -52.1% | PC-3 prostate -24% | SK-MEL-5 melanoma -86.2% | UACC-62 melanoma -84.7% | LOX IMVI melanoma -83.1% | SK-MEL-28 melanoma -85.2% | SK-MEL-2 melanoma -49.9% | SN12C renal -41.9% | UO-31 renal -87.5% | TK-10 renal -76.3% | ACHN renal -41.3% | CAKI-1 renal -38.7% | CCRF-CEM leukemia -9.05% | MOLT-4 leukemia 4.33%

Oc1ccc(Cl)cc1CNc1nc2ccccc2[nH]1
inactive: HCT-15 colon 15.9% | SNB-75 CNS 70.5% | SNB-19 CNS 111% | U251 CNS 55% | SK-MEL-5 melanoma 49% | SK-MEL-2 melanoma 87.1% | SN12C renal 61.1% | UO-31 renal 56% | TK-10 renal 88.2% | ACHN renal 57% | CAKI-1 renal 64% | A498 renal 59.6%
active: HT29 colon -46% | PC-3 prostate -5.5% | UACC-62 melanoma -68.1% | LOX IMVI melanoma -78.1% | SK-MEL-28 melanoma -82.6% | CCRF-CEM leukemia -21.4% | MOLT-4 leukemia -25.1%

Cc1ccc(C2SCC(=O)N2NC(=O)c2[nH]c3ccc(F)cc3c2-c2ccccc2)cc1 (stereo unspecified)
inactive: HCT-15 colon 89.8% | HT29 colon 74.4% | SNB-75 CNS 71.4% | SNB-19 CNS 88.5% | U251 CNS 81% | PC-3 prostate 59.9% | SK-MEL-5 melanoma 89.6% | UACC-62 melanoma 78.1% | LOX IMVI melanoma 91.2% | SK-MEL-28 melanoma 97.5% | SK-MEL-2 melanoma 97.6% | EKVX NSCLC 84.4% | SN12C renal 95.8% | TK-10 renal 108% | ACHN renal 89.9% | CAKI-1 renal 77.1% | A498 renal 86.5% | CCRF-CEM leukemia 89.1% | MOLT-4 leukemia 69.2%

CCCCC1COc2cccc3c(SCC(=O)N(C)c4cccc5ccccc45)cc[n+]1c23 (stereo unspecified)
inactive: HCT-15 colon 94.3% | HT29 colon 103% | SNB-75 CNS 104% | SNB-19 CNS 98.7% | U251 CNS 99.3% | PC-3 prostate 95.8% | SK-MEL-5 melanoma 98.5% | UACC-62 melanoma 99.9% | LOX IMVI melanoma 91.2% | SK-MEL-28 melanoma 111% | SK-MEL-2 melanoma 102% | EKVX NSCLC 109% | SN12C renal 98.7% | TK-10 renal 96.2% | ACHN renal 104% | CAKI-1 renal 98.7% | CCRF-CEM leukemia 99.8% | MOLT-4 leukemia 102%

CCN(CC)CCCNc1ccc(C)c2sc3ccccc3c(=O)c12
active: HCT-15 colon -13.3% | HT29 colon -24.2% | SK-MEL-5 melanoma -99.4% | UACC-62 melanoma -49.2% | LOX IMVI melanoma -93.4% | SK-MEL-28 melanoma -80%
inactive: SNB-75 CNS 47.1% | SNB-19 CNS 46.7% | U251 CNS 15.4% | PC-3 prostate 22.7% | SK-MEL-2 melanoma 94% | EKVX NSCLC 87.9% | SN12C renal 40.5% | ACHN renal 20.9% | CAKI-1 renal 64.6% | CCRF-CEM leukemia 21.8% | MOLT-4 leukemia 15.3%

Fc1c[c-]c(-c2ccccn2)c(F)c1.Fc1c[c-]c(-c2ccccn2)c(F)c1.[Cl][Pt+].[Cl][Pt+].c1ccc([PH+](C[PH+](c2ccccc2)c2ccccc2)c2ccccc2)cc1
inactive: HCT-15 colon 90.8% | SNB-75 CNS 20.1% | SNB-19 CNS 17.8% | U251 CNS 15% | PC-3 prostate 14.9% | LOX IMVI melanoma 20.5% | SK-MEL-28 melanoma 16.1% | EKVX NSCLC 12.4% | ACHN renal 89.3% | CAKI-1 renal 41.4% | A498 renal 21.6%
active: HT29 colon 7.78% | SK-MEL-5 melanoma -70.8% | UACC-62 melanoma 3.59% | SK-MEL-2 melanoma 8.6% | SN12C renal 5.5%
